TDP1 cell noCPT = qHTS for Inhibitors of human tyrosyl-DNA phosphodiesterase 1 (TDP1): qHTS in cells in absence of CPT. DT40 Tdp1-/- hTDP1 cells, no CPT, ATP luminescence, 48 h. AID 686978, 2013. 420,000 tested, 15% active. Potency, µM (doses to about 46.2 µM), hits mostly inhibitors; further: nearly all actives have a fitted effect of over 55% in size
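Readout: luminescence from CellTiter-Glo after 30 min in the dark at RT. Cells: DT40 Tdp1-/- with stable hTDP1, 400/well. Exposure: compounds alone, ≥48 hr, 37 °C.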
ALOX12 inh = Primary qHTS assay for inhibitors of human arachidonate 12S-lipoxygenase (ALOX12): Round 2. AID 1671190, 2021. purified 12hLO, xylenol orange hydroperoxide absorbance. 580,000 tested, 1.1% active. Potency, µM (series often up to 108 µM), actives largely listed as inhibitors
Target sequence (P18054 whole entry, looked up): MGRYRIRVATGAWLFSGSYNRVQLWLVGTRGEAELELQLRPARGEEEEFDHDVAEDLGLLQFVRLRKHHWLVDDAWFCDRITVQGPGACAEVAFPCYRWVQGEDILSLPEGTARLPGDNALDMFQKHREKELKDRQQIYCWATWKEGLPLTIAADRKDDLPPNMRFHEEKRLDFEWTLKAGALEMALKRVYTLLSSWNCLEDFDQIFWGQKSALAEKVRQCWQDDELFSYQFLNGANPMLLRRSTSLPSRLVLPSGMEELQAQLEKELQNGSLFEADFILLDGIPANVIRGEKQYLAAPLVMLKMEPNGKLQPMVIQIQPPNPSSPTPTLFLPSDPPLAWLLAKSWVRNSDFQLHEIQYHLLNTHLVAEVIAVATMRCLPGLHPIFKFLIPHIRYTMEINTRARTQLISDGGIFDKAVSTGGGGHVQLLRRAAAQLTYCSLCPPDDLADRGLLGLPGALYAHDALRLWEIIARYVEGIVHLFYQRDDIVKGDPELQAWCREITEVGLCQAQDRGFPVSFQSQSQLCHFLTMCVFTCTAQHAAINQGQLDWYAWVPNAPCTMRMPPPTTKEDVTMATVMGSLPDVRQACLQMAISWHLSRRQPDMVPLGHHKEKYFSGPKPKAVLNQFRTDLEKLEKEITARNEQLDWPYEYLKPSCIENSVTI
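Purified human 12hLO at 150 nM in 25 mM Hepes, 0.01% Triton X-100, pH 7.0, preincubated 15 min at room temperature with compound. Reaction started with 40 uM arachidonic acid, 30 min at room temperature. Hydroperoxide measured by Fe-xylenol orange, 573/405 nm absorbance ratio.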
IL1B secr inh = qHTS for Inhibitors of Inflammasome Signaling: IL-1-beta AlphaLISA Primary Screen; activity change, % at 57.5 µM; THP-1 LPS/ATP IL-1B secretion, AlphaLISA, 16 h; hits give low values; 360,000 tested, 4.7% active; AID 743279, 2014; in the data active means activity change below about -50%; inconclusive means mostly about -30% to -49%
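Secreted IL-1B measured by AlphaLISA bead assay after 16 h compound exposure of THP-1 cells; compounds (final up to 57.5 uM) added 1 h before LPS (250 ng/mL) and ATP (1.25 mM) stimulation; lower signal means less secretion.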
HT1080 IDH1KD tx = qHTS for induction of synthetic lethality in tumor cells producing 2HG: qHTS for the HT-1080-IDH1KD cell line; Potency, µM (top dose mostly 46.1 µM), actives largely listed as cytotoxic; AID 686971, 2013; HT-1080 IDH1 knockdown viability, ATP luminescence, 48 h; 360,000 tested, 2% active
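IDH1KD HT-1080 cells, 750/well, RPMI + 5% FBS; compound pinned after 2 h settling; 48 h, 37 °C; CellTiter-Glo luminescence; % activity normalised to DMSO and no-cell wells; curves fitted, classed by r2 and efficacy.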
HT1080NT lethal = qHTS for induction of synthetic lethality in tumor cells producing 2HG: qHTS for the HT-1080-NT fibrosarcoma cell line | AID 686970, 2013 | HT-1080-NT fibrosarcoma viability, CellTiter-Glo ATP luminescence, 48 h | Potency, µM (doses to about 46.1 µM), actives largely listed as cytotoxic | 360,000 tested, 1.6% active;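 further: NT is the 2HG producing partner of a matched IDH1 knockdown line; nearly all actives have a fitted effect of over 55% in size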
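Read-out is CellTiter-Glo luminescence after 10 minutes at room temperature, following 48 hours' compound treatment of HT-1080-NT cells (750 cells/well, RPMI, 5% FBS, 37 degrees C).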
TDP1 cell CPT = qHTS for Inhibitors of human tyrosyl-DNA phosphodiesterase 1 (TDP1): qHTS in cells in presence of CPT. chicken DT40 Tdp1-/-;hTDP1 cells + 20 nM CPT, ATP luminescence, 48 h. Potency, µM (titrated, usually from 46.2 µM), hits mostly inhibitors. 420,000 tested, 12% active. AID 686979, 2013; further: nearly all actives have a fitted effect of over 55% in size
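Chicken DT40 Tdp1-/- cells complemented with human TDP1, 400 cells/well, exposed to compounds plus 20 nM camptothecin for at least 48 h at 37 C; viability read as ATP content by CellTiter-Glo luminescence.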
Numbers stand for hits; 0 = inactive; ? = inconclusive; - = not tested or not shown; [ ] = remark or other dose. This is one part of a sample in which hits are shown more often than they occur. Unless noted, the call rests on the fitted dose curve; in most records, active means well fitted curve in the direction sought with a large enough effect; inconclusive means small, poorly fitted or top-dose-only effect, or another doubt; inactive means no such curve, though single readings can be large; an effect the other way counts as inactive or inconclusive.

SMILES | TDP1 cell noCPT | ALOX12 inh | IL1B secr inh | HT1080 IDH1KD tx | HT1080NT lethal | TDP1 cell CPT
Cn1ccc(C(=O)N2CCC(c3nnc4n3C(C(=O)N3CCN(c5ncccn5)CC3)CC4)CC2)n1 (configuration not stated) | - | 0[6.33 µM] | - | - | - | -
Cc1cc(F)ccc1C(=O)N1C[C@@H](CN2CCCCC2)[C@@H](CO)C1 | - | 0 | - | - | - | -
Cc1nc(Sc2ccc(Cl)cc2)c(C#N)c(C)c1[N+](=O)[O-] | 10.3µM | 0 | - | ? | ? | ?
COc1ccc(C(=O)/C=C/c2ccc(OC)c(OC)c2)c(OC(=O)c2cccs2)c1 | - | 0 | - | - | - | -
COc1ccc(OC)c(NC(=O)C2CCN(Cc3cnn(-c4ccccc4)c3-n3cccc3)CC2)c1 | ? | 0 | 0 | ? | 0 | 16.4µM
Cc1c(C(=O)c2no[n+]([O-])c2C(=O)c2cnn(C)c2C)cnn1C | 3.66µM | 0 | 0 | ? | ? | 2.59µM
COC(=O)c1c(NC(C)=O)c2cc(NC3CCCCC3)cnc2n1CC1CCCO1 (configuration not stated) | - | 0 | - | - | - | -
Cc1cccc(OCc2nnc(SCC(=O)Nc3ccc(C)cc3C)o2)c1 | ? | 35µM | - | - | - | 0
O=C(Oc1oc(-c2ccco2)nc1C=Nc1ccccc1)c1ccco1 | 4.6µM | - | ? | 0 | 0 | 3.7µM
COC(=O)c1ccccc1NC(=O)c1ccc(-c2cccc(Cl)c2)o1 | 0 | 0 | 0 | 0 | 0 | 0
C[C@@H](CCc1ccc(O)cc1)NCCc1ccc(O)c(O)c1 | 11µM | ? | - | - | - | 6µM
COc1cccc(-c2cc3c(ccn3C)c(C(=O)NCCc3cnc[nH]3)n2)c1OC | - | 0 | - | - | - | -
COc1ccc(-c2ccc(CN3C(C)C(=O)N(Cc4cn(CCC5OCCO5)nn4)CCS3(=O)=O)cc2)cc1 (configuration not stated) | 23.1µM | 15.8µM | 0 | 0 | 0 | 9.2µM
COc1ccc(C(=O)N(c2ccccn2)C2CCCCC2)c(OC)c1 | 0 | 0 | 0 | 0 | 0 | 0
O=C(NCc1ccc(Cl)cc1)c1ccc2c(c1)N(Cc1ccccc1F)C(=O)c1ccccc1S2=O (configuration not stated) | ? | 0 | - | - | - | ?
O=C(Nc1ccc2c(c1)CCC2)c1ncoc1-c1ccccc1F | ? | 0 | -74 | 0 | 0 | 0
CCc1cc(C(c2ccncc2)N2CCN(C)CC2)c(NC(=O)c2ccccc2)s1 (configuration not stated) | 0 | 0 | 0 | 0 | 0 | 0
O=S(=O)(Nc1ccc(-c2cn3cccnc3n2)cc1)c1ccccc1 | 0 | 0 | 0 | 0 | 0 | 0
CC1(C)Cc2ccccc2-c2nnc(SCC(=O)Nc3ccc4c(c3)OCO4)n21 | ? | 0 | ? | 0 | 0 | 16.4µM
COc1ccc(OC)c(NC(=O)CSc2nnc(-c3cccnc3)s2)c1 | ? | 0 | 0 | 18µM | 18µM | ?
O=C1CCCC2=C1C1(CCCC1)N=C(Nc1nc3ccccc3s1)N2 | ? | 0 | 0 | 0 | 0 | ?
C=C[C@@H]1c2c(F)cccc2N(S(=O)(=O)c2ccc(C)cc2)[C@H](c2ccc(OC(C)=O)cc2)C1(C#N)C#N | 21µM | 0 | 0 | ? | ? | ?
CN1C(=O)C(O)(CC(=O)c2cccnc2)c2ccccc21 (configuration not stated) | 10.3µM | 0 | 0 | 0 | 0 | 11.6µM
CCOC(=O)c1cnc2c(OC)cccc2c1N1CCN(c2ccc(OC)cc2)CC1 | 16.4µM | 0 | 0 | 0 | 0 | ?
CN1CC(c2ccc(Cl)c(Cl)c2)[C@@]2(COc3ccccc3C2=O)[C@@]12C(=O)Nc1ccccc12 (some centres not stated) | ? | 0 | 0 | 0 | 0 | 18µM
SMILES | TDP1 cell noCPT | ALOX12 inh | IL1B secr inh | HT1080 IDH1KD tx | HT1080NT lethal | TDP1 cell CPT
CCCCCC(=O)N1C[C@@H](n2cc(C3CC3)nn2)[C@H](O)C[C@@H]1c1ccc(OC)cc1 | ? | 0 | 0 | 0 | 0 | ?
CN(CCNC(=O)c1ccc(/C=N/O)nc1)Cc1ccccc1 | 0 | 0 | 0 | 0 | 0 | 0
Cc1[nH]c(-c2ccco2)nc1C(=O)O | 0 | ? | 0 | 0 | 0 | 0
COC(=O)c1ccc(CN(C)C(C)C(=O)NCc2cccs2)cc1 (configuration not stated) | - | 0 | - | - | - | -
CCCNC(=O)N1C[C@@H]2CCCN3CCC[C@@H]([C@H]23)[C@H]1CCCC(=O)NC | - | 0 | - | - | - | -
Cc1c(S(=O)(=O)N2CCN(c3ccc(F)cc3)CC2)c(=O)n(C)c(=O)n1C | 0 | 0 | 0 | 0 | 0 | 0
O=C(C[C@H]1C[C@H](C(=O)N2CCOCC2)[C@@]2(CCC3CCCC3)c3[nH]c4cc(-c5ccco5)ccc4c3CCN2C1=O)NCCC1=CCCCC1 | 21µM | - | ? | 0 | 0 | ?
O=C(O)CCC(=O)N1CCN(c2nc(-c3ccccc3)c3ccccc3n2)CC1 | 0 | 0 | 0 | 0 | 0 | 0
CCC(C)OC(=O)C1=C(C)NC(=O)CC1c1ccccc1OC (configuration not stated) | 10µM | 0 | 0 | 0 | 0 | 8.2µM
CC(NC(=O)c1ccc2c(c1)CCN2S(=O)(=O)c1ccc(Cl)cc1)c1ccccc1 (configuration not stated) | ? | ? | - | - | - | 11.6µM
CCN1CCN(CC(=O)Nc2sc3c(c2C#N)CCC(C)C3)CC1 (configuration not stated) | 18µM | 0 | 0 | ? | 18µM | ?
CC(C)C[C@@H](CN1CCCC1CN1C(=S)NC[C@@H]1Cc1ccc(O)cc1)N1C[C@H](Cc2ccccc2)N(CCc2ccccc2)C1=S (some centres not stated) | 14.6µM | 0 | 0 | 0 | 0 | ?
COC(=O)/C=C/c1ccc2c(c1)S(=O)(=O)N(Cc1ccc(OC)cc1)[C@H]2CC(=O)OC | ? | 0 | 0 | 0 | 0 | ?
N#CC1=C(N)N(c2cccc(F)c2)C2=C(C(=O)OC2)C12C(=O)N(Cc1cccc(F)c1)c1ccccc12 (configuration not stated) | - | 0 | - | - | - | -
CC(c1ccc(Cl)cc1)N(C)Cc1nc2ccccc2o1 (configuration not stated) | - | 0 | - | - | - | -
COc1ccc(-n2nnc3c(SC(C(C)=O)C(=O)N(C)C)ncnc32)cc1 (configuration not stated) | 16µM | ? | 0 | 0 | 0 | 18µM
COc1ccc(F)cc1S(=O)(=O)N[C@@H]1CN(C)C[C@H]1CN(C)C | - | 0 | - | - | - | -
Cc1n[nH]c(C)c1C(N)C(=O)NCc1scnc1-c1ccccc1 (configuration not stated) | - | 0 | - | - | - | -
COc1cccc(-c2nc(CSCC(=O)NCCc3ccc(Cl)cc3)c(C)o2)c1 | ? | 0 | - | - | - | 9.2µM
CC(=O)Oc1ccc(C(=O)Nc2cccc(C(=O)c3cccc(NC(=O)c4ccc(OC(C)=O)cc4)c3)c2)cc1 | 23µM | 0 | 0 | ? | ? | ?
Cc1nc(SCC(=O)NCc2ccco2)c2c3c(sc2n1)CCCC3 | ? | 0 | 0 | ? | 0 | ?
COc1ccc(/C=N/Nc2nnc(Cc3ccc(OC)c(OC)c3)c(=O)[nH]2)cc1 | 16.4µM | 0 | 0 | 0 | 0 | 25.9µM
Cc1ccc(CNC(=O)c2cn(C3CCCCC3)c(=O)c3c2c2ccccc2n3C)o1 | 16µM | 0 | -86 | ? | ? | 12µM
O=C1Nc2ccccc2C1(O)c1c[nH]c2ccccc12 (configuration not stated) | - | 0 | - | - | - | -
C=C(C)Cn1c(N2CCCC2)nc2c1c(=O)n(C)c(=O)n2C | ? | 0 | 0 | 0 | 0 | ?
COc1ccc(CN(Cc2ccccc2)C(=O)c2ccncc2)cc1COc1ccc(NC(C)=O)cc1 | 11.2µM | - | - | 0 | 0 | ?
CCOC(=O)N1CCN(CC(=O)Nc2ccc([N+](=O)[O-])cc2C(=O)Nc2ccccc2F)CC1 | 9.2µM | 0 | 0 | 0 | ? | 21µM
